Source: PubChem BioAssay
GLS inhibitor – inhibitors of human glutaminase (GLS) | Potency, µM (series often up to 45.5 µM), inactives show at the highest dose activity change, negative = inhibition, usual class: inhibitors | 0.21% of 410,000 active | GLS enzymatic activity, qHTS titration | O94925; also: potency is read from the fitted curve at half-maximal effect; % is scaled to controls: 0 for no effect and ±100 for the full control effect
Target sequence (O94925 whole entry, looked up): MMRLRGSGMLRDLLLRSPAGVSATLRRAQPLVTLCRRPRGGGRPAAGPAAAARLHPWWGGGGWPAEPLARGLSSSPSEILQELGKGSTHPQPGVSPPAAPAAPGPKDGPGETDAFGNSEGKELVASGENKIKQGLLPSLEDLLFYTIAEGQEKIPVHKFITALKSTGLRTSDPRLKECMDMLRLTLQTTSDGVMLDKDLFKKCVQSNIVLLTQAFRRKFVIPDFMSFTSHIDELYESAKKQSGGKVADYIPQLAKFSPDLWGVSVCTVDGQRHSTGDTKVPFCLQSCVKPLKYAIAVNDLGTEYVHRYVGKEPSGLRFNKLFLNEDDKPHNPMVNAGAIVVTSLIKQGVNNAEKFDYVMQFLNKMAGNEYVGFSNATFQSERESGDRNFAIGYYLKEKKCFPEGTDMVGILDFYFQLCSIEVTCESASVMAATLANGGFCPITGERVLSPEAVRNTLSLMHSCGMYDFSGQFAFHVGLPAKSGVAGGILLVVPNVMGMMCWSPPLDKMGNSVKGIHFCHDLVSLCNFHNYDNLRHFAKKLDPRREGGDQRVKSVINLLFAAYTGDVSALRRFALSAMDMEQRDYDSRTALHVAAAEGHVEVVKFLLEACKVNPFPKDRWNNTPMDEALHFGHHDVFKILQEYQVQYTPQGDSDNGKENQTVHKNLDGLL
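Assay buffer: 45 mM KH2PO4 pH 8.2, 0.02% Tween-20. hKGA acts on L-glutamine (1 mM solution added); product glutamate is reported by an oxidase/peroxidase Amplex Red coupling, with fluorescence taken at baseline and 30 min.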
GLP1R cytotox – cytotoxicity in counter-screen for GLP-1R inverse agonists | 0.13% of 410,000 active | AID 624418 | HEK293 cAMP-luciferase reporter cells, luminescence, 24 h | Potency, µM (titrated, usually from 38.3 µM), for the others: at the top dose activity change, negative = inhibition, actives largely listed as inhibitors;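 also: loss of luciferase light is scored as toxicity; potency is read from the fitted curve at half-maximal effect; % is scaled to controls: 0 for no effect and ±100 for the full control effect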
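A 23 nL compound transfer followed 12 hours of cell culture at 37 deg C; exposure then lasted 24 hr. Luciferase assay detection reagent was dispensed and plates read for luminescence after a 12 min room-temperature wait.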
KCNH2 3.1 block – blocks the human KCNH2 3.1 channel isoform; U2OS KCNH2 3.1, thallium flux FluxOr; stronger effect = lower value; activity change, % (tested at about 1.8 µM); 0.95% of 340,000 active; AID 720553;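 active = maximum activity change below -70%; inconclusive = maximum activity change from -70% to -50%; inactive = maximum activity change above -50%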;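 also: thallium influx rate constant from kinetic fluorescence after stimulation buffer; % is scaled to controls: 0 for no effect and ±100 for the full control effect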
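Thallium flux via FluxOr fluorescence (Red40 quencher, 45 min loading) in U2OS cells virally expressing the KCNH2 3.1 isoform (1.77 x 10^8 /mL virus, overnight at 37 C). Rate constants from 2-min kinetic reads post-stimulation, normalised to positive and negative controls.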
KCNH2 WT inh – blocks the wildtype human KCNH2 potassium channel; U2OS, BacMam KCNH2, thallium flux FluxOr; stronger effect = lower value; activity change, % at 1.84 µM; 0.37% of 340,000 active;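 active = maximum activity change below -70%; inconclusive = maximum activity change between -70% and -50%; inactive = maximum activity change above -50%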; also: % is scaled to controls: 0 for no effect and ±100 for the full control effect
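U2OS cells were transduced with wild-type KCNH2 virus (2.03 x 10^8 / mL) for 4 h at room temperature, then cultured overnight at 37 C. Thallium flux was read with FluxOr dye. Rate constants were normalized to DMSO controls.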
GLP-1R agonist – activates the human GLP-1 receptor; P43220; HEK293 GLP-1R CRE-luciferase, luminescence, 4-6 h; cells express a hypersensitive GLP-1R form; Potency, µM (titrated, usually from 45.6 µM), without a hit: top-dose activation, usual class: activators; 0.007% of 380,000 active; AID 624172; also: potency is read from the fitted curve at half-maximal effect; % of control where 0% means no effect
GLP1R inv ag – inverse agonists of human GLP-1 receptor. P43220. HEK293 GLP-1R CRE-luciferase, luminescence, 24 h; GLP-1R form is constitutively active. Potency, µM (highest dose often 38.3 µM), inactives show top-dose activity change, negative = inhibition, actives largely listed as inhibitors. 1.6% of 410,000 active; also: potency is read from the fitted curve at half-maximal effect; % is scaled to controls: 0 for no effect and ±100 for the full control effect; nearly all actives have a fitted effect of over 55% in size
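Luminescence readout: a drop in cAMP-driven luciferase signal flags inverse agonism at a constitutively active GLP-1R stably expressed in HEK293. Compound exposure lasted 24 hr at 37 deg C, 5% CO2.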
* marks the source's active call; other numbers are inactive results; i = inactive; ? = inconclusive; · = no result shown. Most compounds without a hit are left out; they make up all but 2.8% or so of the library. Unless noted, calls follow the shape of the dose curve; as a rule, active = well fitted curve in the direction sought with a large enough effect; inconclusive = small, poorly fitted or top-dose-only effect, or another doubt; inactive = no such curve, though single readings can be large; an effect the other way counts as inactive or inconclusive.

SMILES	GLS inhibitor	GLP1R cytotox	KCNH2 3.1 block	KCNH2 WT inh	GLP-1R agonist	GLP1R inv ag
COc1ccc(CC2(CO)CCN(C(C)Cc3ccc(Cl)cc3)CC2)cc1 (configuration not stated)	-14%	?	-93*	-93*	8%	?
Cn1c(=S)c2[nH]c(SCCN)nc2n(C)c1=O	2%	3.2µM*	-11	-4	-3%	?
COc1ccc(C(=O)C(CN2CCCC2)c2ccccc2)cc1 (configuration not stated)	1%	?	10	-1	-17%	5.6µM*
C=CCN1C=C/C(=C\C=C(C#N)C#N)c2ccccc21	-16%	?	-10	-1	-1%	?
O=C(CN1c2ccccc2Sc2ccccc21)N/N=C/c1ccc(Cl)cc1Cl	2%	2%	-2	-8	1%	-12%
COc1ccc(-c2ccccc2[C@H]2[C@@H]3C=CC[C@@H](C)[C@@H]3C(=O)N2Cc2ccccc2)cc1	3%	-8%	-6	-12	1%	8.9µM*
O=C(OCC(=O)C12CC3CC(CC(C3)C1)C2)c1ccc(O)cc1O	1%	?	74	1	23%	11µM*
COc1cc(/C=C2\SC(=S)N(C(Cc3ccccc3)C(=O)O)C2=O)ccc1O (configuration not stated)	-4%	10µM*	-2	-9	-4%	-4%
[2H]c1c([2H])c([2H])c(C(=O)c2sc(N3CCCCCC3)nc2-c2ccccc2)c([2H])c1[2H]	3%	13%	6	7	1%	?
CN1CCN(c2nc(NCCOC34CC5CC(CC(C5)C3)C4)nc(OCC(F)(F)F)n2)CC1	4%	4%	-71*	24	0%	5%
CCOc1ccc(/C=C2/SC(=S)N(n3c(C)ccc3C)C2=O)cc1	4%	-26%	-20	-8	-13%	7.1µM*
COc1ccc2c(C)c(CCC(=O)NCc3ccc(Cl)cc3)c(=O)oc2c1C	9%	26%	·	·	·	4%
Cc1cc(=O)c(C(=O)O)cn1Nc1ccc(F)cc1	-3%	10%	-84*	17	-9%	3%
O=C(N/N=C/c1c[nH]c2ccccc12)c1ccn(Cc2ccc(Cl)cc2)n1	18%	-11%	-7	-6	-1%	?
Cc1ccc(CN(Cc2ccco2)C(=O)COc2cccc(C)c2C)o1	-12%	4%	·	·	·	11µM*
COc1ccc2cc3[n+](cc2c1O)CCc1cc2c(cc1-3)OCO2	?	-11%	·	·	-5%	10%
CCOC(=O)c1c(C)n(C)c2ccc(OCC(O)CNCCc3ccccc3)cc12 (configuration not stated)	-4%	?	-14	-1	3%	11µM*
NC(=O)C1CCN(c2ncnc3c2cnn3-c2cccc(Cl)c2)CC1	0%	4%	·	·	·	6%
CN1CCN(c2ccccc2NC(=O)c2cccc([N+](=O)[O-])c2)CC1	5%	-4%	-48	-18	8%	26%
Clc1cnc(Nc2cccnc2)c(Cl)c1	3%	-15%	8	3	16%	9%
COc1cc2ccccc2cc1C(=O)N(CCN(C)C)c1nc2ccc(C)cc2s1	-10%	-14%	?	5	6%	4µM*
COc1ccc(/C=N/NC(=O)CNC(=O)c2ccc3c(c2)OCCO3)c(C(=O)O)c1OC	-3%	7%	13	-12	0%	12%
COc1cc(/C=C(\C#N)c2[nH]nc(N)c2C#N)cc(OC)c1O	10µM*	?	-7	6	12%	42%
COc1cccc(NC(=O)n2nc(N)cc2-c2ccc(Cl)cc2)c1	22%	?	1	-5	-2%	10µM*
Cc1cc2nc3s/c(=C/c4ccc(-c5ccccc5C(=O)O)o4)c(=O)n3c2cc1C	?	47%	-7	-23	7%	21%
SMILES	GLS inhibitor	GLP1R cytotox	KCNH2 3.1 block	KCNH2 WT inh	GLP-1R agonist	GLP1R inv ag
Cc1ccc(NC(=O)CSc2nnc(Cc3csc(C)n3)o2)cc1	-4%	0%	14	-6	6%	10%
COc1ccc(N2CCN(Cc3nnc(-c4cccc(Br)c4)o3)CC2)cc1	27%	10%	·	·	·	16%
C/C=C1\NC(=O)[C@H]2CSSCC/C=C\[C@H](CC(=O)N[C@H](C(C)C)C(=O)N2)OC(=O)C(C(C)C)NC1=O (some centres not stated)	0%	·	·	·	2%	·
COc1cccc(C2C(C#N)=C(N)OC3=C2C(=O)CC(c2ccco2)C3)c1OCc1ccc(F)cc1 (configuration not stated)	13%	8%	-42	-9	1%	?
CC1Cc2cc(S(=O)(=O)NCCC(=O)NCc3ccc(F)cc3)ccc2N1C(=O)C1CC1 (configuration not stated)	5%	?	22	-87*	8%	41%
CN1CCN(c2ccc(NC(=O)c3ccccc3Br)cc2)CC1	-2%	-8%	0	-7	-10%	-19%
Cc1ccc(NC(=O)C2SC(=Nc3ccccc3)C(C(=O)Nc3ccc(Cl)cc3)=C2N)cc1 (configuration not stated)	10%	-6%	19	-6	0%	?
COC(=O)c1c(NC(=O)CN2C(=O)C(=O)N(CC(C)C)C2=O)sc(C)c1C	-9%	-5%	0	1	-12%	-2%
COc1cccc(NC(=O)CN(C)C(=O)c2ccc(-c3ccccc3Cl)o2)c1	-7%	-6%	·	7	7%	8.9µM*
O=C(Nc1ccc(C(=O)N2CCCc3ccccc32)cc1)c1cccs1	11%	-19%	-15	?	9%	?
CCCC(=O)N(CCN(Cc1ccccc1)C(=O)CCC)Cc1ccccc1	2%	-24%	-5	-2	1%	13µM*
COC(=O)CNC(=O)CNC(=O)Nc1ccccc1Cl	-5%	2%	-77*	-12	-13%	0%
CC1/C(=N/O)C(CN(C)C)C2CC1C2(C)C (configuration not stated)	-3%	8%	12	-291*	2%	-8%
CC1CCN(c2nc(-c3ccncc3)nc3ccccc23)CC1	2%	9%	-5	-4	3%	6.3µM*
O=C(CSc1nc2ccc(Cl)cc2[nH]1)NC1CCCc2ccccc21 (configuration not stated)	-8%	-18%	-11	i	16%	8.9µM*
COc1ccc(-c2nc(C)c(CCNC(=O)c3cccc(C)c3)s2)cc1OC	2%	-6%	·	·	?	30%
C=C(C)CNC(=S)NNC(=O)CCn1c2ccc(Cl)cc2c2cc(Cl)ccc21	8%	-17%	-11	-6	-4%	?
O=C(Nc1nonc1-c1ccc(Cl)cc1)c1ccccc1F	4%	10%	·	·	·	-13%
